The panel holds about 83,000 compounds, 20% with a hit somewhere; the sample as a whole holds those more often.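 Values shown are percent growth following 48 h exposure of cells in 96-well plates to a single concentration of compound; below 10 was considered active.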 Activity calls are given as the source filed them.
Key:
Assay in all cases: NCI-60 one-dose screen, 48 h (100 = growth as untreated, 0 = no growth, -100 = all killed)
Settings in all cases: 10 µM
SK-MEL-2 melanoma = system: SK-MEL-2 melanoma
EKVX NSCLC = system: EKVX NSCLC
SN12C renal = system: SN12C renal
UO-31 renal = system: UO-31 renal
TK-10 renal = system: TK-10 renal
ACHN renal = system: ACHN renal
CAKI-1 renal = system: CAKI-1 renal
A498 renal = system: A498 renal
CCRF-CEM leukemia = system: CCRF-CEM leukemia
MOLT-4 leukemia = system: MOLT-4 leukemia
SR leukemia = system: SR leukemia
RPMI-8226 leukemia = system: RPMI-8226 leukemia
OVCAR-8 ovarian = system: OVCAR-8 ovarian
OVCAR-5 ovarian = system: OVCAR-5 ovarian
OVCAR-4 ovarian = system: OVCAR-4 ovarian
SK-OV-3 ovarian = system: SK-OV-3 ovarian
IGROV1 ovarian = system: IGROV1 ovarian
OVCAR-3 ovarian = system: OVCAR-3 ovarian
HS 578T breast = system: HS 578T breast
NCI/ADR-RES ovarian = system: NCI/ADR-RES ovarian

Measured: growth

O=[N+]([O-])c1ccc2c(c1)Cc1cc(I)ccc1-2
inactive: SK-MEL-2 melanoma 109% | EKVX NSCLC 84.6% | SN12C renal 107% | UO-31 renal 91.9% | TK-10 renal 118% | ACHN renal 110% | CAKI-1 renal 102% | A498 renal 102% | CCRF-CEM leukemia 96.8% | MOLT-4 leukemia 91.8% | SR leukemia 92.4% | RPMI-8226 leukemia 98.4% | OVCAR-8 ovarian 118% | OVCAR-5 ovarian 97% | OVCAR-4 ovarian 117% | SK-OV-3 ovarian 123% | IGROV1 ovarian 104% | OVCAR-3 ovarian 110% | HS 578T breast 101% | NCI/ADR-RES ovarian 104%

CCOC(=O)C(CCC1=NC(C)(C)CC(C)O1)C(=O)OCC (configuration not stated)
active: ACHN renal 6.26%
inactive: SK-MEL-2 melanoma 34.1% | EKVX NSCLC 107% | SN12C renal 95.7% | UO-31 renal 77.5% | TK-10 renal 101% | CAKI-1 renal 45.7% | A498 renal 106% | CCRF-CEM leukemia 111% | MOLT-4 leukemia 68.8% | SR leukemia 68.6% | RPMI-8226 leukemia 111% | OVCAR-8 ovarian 85.5% | OVCAR-5 ovarian 62.5% | OVCAR-4 ovarian 90.6% | SK-OV-3 ovarian 101% | IGROV1 ovarian 96.2% | NCI/ADR-RES ovarian 83%

CCN(CC)CC(O)Cc1ccc(OC)cc1 (configuration not stated)
inactive: SK-MEL-2 melanoma 96% | EKVX NSCLC 98.7% | SN12C renal 104% | UO-31 renal 103% | TK-10 renal 96.5% | ACHN renal 108% | CAKI-1 renal 101% | A498 renal 96.7% | CCRF-CEM leukemia 98.9% | MOLT-4 leukemia 95.7% | SR leukemia 104% | RPMI-8226 leukemia 108% | OVCAR-8 ovarian 110% | OVCAR-5 ovarian 106% | OVCAR-4 ovarian 113% | SK-OV-3 ovarian 114% | IGROV1 ovarian 122% | OVCAR-3 ovarian 125% | NCI/ADR-RES ovarian 113%

CC[C@@]1(C(N)=O)CC2C=CC1C2 (some centres not stated)
inactive: SK-MEL-2 melanoma 105% | EKVX NSCLC 102% | SN12C renal 102% | UO-31 renal 95.5% | TK-10 renal 108% | ACHN renal 113% | CAKI-1 renal 103% | A498 renal 123% | CCRF-CEM leukemia 87.9% | MOLT-4 leukemia 88.3% | SR leukemia 85.8% | RPMI-8226 leukemia 102% | OVCAR-8 ovarian 106% | OVCAR-5 ovarian 113% | OVCAR-4 ovarian 114% | SK-OV-3 ovarian 103% | IGROV1 ovarian 123% | OVCAR-3 ovarian 132% | HS 578T breast 118% | NCI/ADR-RES ovarian 113%

CC(=O)Nc1ccc2c(c1)C(N1CC3CCC(CC3)C1)c1ccccc1-2 (configuration not stated)
inactive: SK-MEL-2 melanoma 96.7% | EKVX NSCLC 88.5% | SN12C renal 86.8% | UO-31 renal 66.7% | TK-10 renal 113% | ACHN renal 93% | CAKI-1 renal 70.9% | A498 renal 78.5% | CCRF-CEM leukemia 74.5% | MOLT-4 leukemia 63.5% | RPMI-8226 leukemia 52.5% | OVCAR-8 ovarian 88.3% | OVCAR-5 ovarian 95.8% | OVCAR-4 ovarian 65.9% | SK-OV-3 ovarian 91.4% | IGROV1 ovarian 92.9% | OVCAR-3 ovarian 100% | HS 578T breast 83.2% | NCI/ADR-RES ovarian 88.6%
active: SR leukemia 0.162%

CC1(C)CC(OCCCC[P+](c2ccccc2)(c2ccccc2)c2ccccc2)CC(C)(C)N1O
inactive: SR leukemia 11.7% | OVCAR-5 ovarian 18.2% | OVCAR-4 ovarian 21.5% | NCI/ADR-RES ovarian 55.2%
active: SK-MEL-2 melanoma -23.4% | EKVX NSCLC 3.22% | SN12C renal 4.65% | UO-31 renal -18.8% | TK-10 renal -21.1% | ACHN renal -8.25% | CAKI-1 renal -25.7% | A498 renal -5.35% | CCRF-CEM leukemia -37.1% | MOLT-4 leukemia 0.462% | RPMI-8226 leukemia -73.5% | OVCAR-8 ovarian 6.29% | SK-OV-3 ovarian -13.4% | IGROV1 ovarian -21% | OVCAR-3 ovarian -46.1% | HS 578T breast -10.5%

[O-]c1c[n+](-c2ccc(Cl)cc2)no1
inactive: SK-MEL-2 melanoma 102% | EKVX NSCLC 103% | SN12C renal 92.9% | UO-31 renal 84.8% | TK-10 renal 116% | ACHN renal 106% | CAKI-1 renal 108% | A498 renal 98.7% | CCRF-CEM leukemia 111% | MOLT-4 leukemia 102% | SR leukemia 97.9% | RPMI-8226 leukemia 101% | OVCAR-8 ovarian 106% | OVCAR-5 ovarian 96.7% | OVCAR-4 ovarian 82.1% | SK-OV-3 ovarian 105% | IGROV1 ovarian 80.7% | OVCAR-3 ovarian 104% | HS 578T breast 101% | NCI/ADR-RES ovarian 103%

CCOc1nc(-c2ccccc2)cc2c(O)c(C(=O)N/N=C/c3ccc(OC)cc3)[nH]c(=O)c12
inactive: SK-MEL-2 melanoma 98.5% | EKVX NSCLC 99.7% | SN12C renal 114% | UO-31 renal 66.8% | TK-10 renal 120% | ACHN renal 100% | CAKI-1 renal 92.5% | A498 renal 132% | CCRF-CEM leukemia 91.8% | MOLT-4 leukemia 63% | SR leukemia 112% | RPMI-8226 leukemia 82.2% | OVCAR-8 ovarian 109% | OVCAR-5 ovarian 125% | OVCAR-4 ovarian 98.3% | SK-OV-3 ovarian 95.5% | IGROV1 ovarian 82.3% | OVCAR-3 ovarian 106% | HS 578T breast 96.8% | NCI/ADR-RES ovarian 105%

Cn1c(=O)c2[nH]c(C(O)c3ccc(Cl)cc3)nc2n(C)c1=O (configuration not stated)
inactive: SK-MEL-2 melanoma 96.4% | EKVX NSCLC 98.7% | SN12C renal 89.8% | UO-31 renal 82.3% | TK-10 renal 108% | ACHN renal 103% | CAKI-1 renal 105% | A498 renal 95.1% | CCRF-CEM leukemia 99.3% | MOLT-4 leukemia 103% | SR leukemia 104% | RPMI-8226 leukemia 90.6% | OVCAR-8 ovarian 97.8% | OVCAR-5 ovarian 99.6% | OVCAR-4 ovarian 91.3% | SK-OV-3 ovarian 101% | IGROV1 ovarian 111% | NCI/ADR-RES ovarian 97.9%

O=C1/C(=C/c2cccs2)CCC/C1=C\c1cccs1
inactive: SK-MEL-2 melanoma 95.8% | EKVX NSCLC 74% | SN12C renal 103% | UO-31 renal 75.9% | TK-10 renal 78.2% | ACHN renal 101% | CAKI-1 renal 87.4% | A498 renal 74.8% | CCRF-CEM leukemia 80.9% | MOLT-4 leukemia 89.1% | SR leukemia 78.1% | RPMI-8226 leukemia 57.5% | OVCAR-8 ovarian 93.2% | OVCAR-5 ovarian 79.5% | OVCAR-4 ovarian 77.9% | SK-OV-3 ovarian 101% | IGROV1 ovarian 98.8% | OVCAR-3 ovarian 107% | NCI/ADR-RES ovarian 88.7%

O=C(NNc1nc(N2CCCC2)nc(N2CCCC2)n1)c1ccccc1
inactive: SK-MEL-2 melanoma 101% | EKVX NSCLC 102% | SN12C renal 100% | UO-31 renal 81.7% | TK-10 renal 114% | ACHN renal 102% | CAKI-1 renal 116% | A498 renal 102% | CCRF-CEM leukemia 103% | MOLT-4 leukemia 68.4% | SR leukemia 70.8% | RPMI-8226 leukemia 106% | OVCAR-8 ovarian 104% | OVCAR-5 ovarian 100% | OVCAR-4 ovarian 106% | SK-OV-3 ovarian 121% | IGROV1 ovarian 103% | OVCAR-3 ovarian 108% | HS 578T breast 104% | NCI/ADR-RES ovarian 102%

CC1(C)CC(=O)c2c(nc3ccc(Cl)cc3c2-c2ccccc2)C1
inactive: SK-MEL-2 melanoma 81.2% | EKVX NSCLC 95.9% | SN12C renal 92.5% | UO-31 renal 66% | TK-10 renal 118% | ACHN renal 93.9% | CAKI-1 renal 85.5% | A498 renal 115% | CCRF-CEM leukemia 49.5% | MOLT-4 leukemia 68.2% | SR leukemia 69.5% | RPMI-8226 leukemia 27.5% | OVCAR-8 ovarian 94.6% | OVCAR-5 ovarian 89.9% | OVCAR-4 ovarian 98.8% | SK-OV-3 ovarian 94.3% | IGROV1 ovarian 75.5% | OVCAR-3 ovarian 108% | HS 578T breast 158% | NCI/ADR-RES ovarian 81.9%

N#C/C(=C\N1C(=O)/C(=C/c2cccc([N+](=O)[O-])c2)SC1=S)c1nc2ccccc2s1
inactive: SK-MEL-2 melanoma 73.1% | EKVX NSCLC 81% | SN12C renal 94.9% | UO-31 renal 56.3% | TK-10 renal 120% | ACHN renal 81.5% | CAKI-1 renal 85.2% | A498 renal 71.8% | CCRF-CEM leukemia 85.9% | MOLT-4 leukemia 87% | SR leukemia 73.4% | RPMI-8226 leukemia 60.4% | OVCAR-8 ovarian 94.7% | OVCAR-5 ovarian 102% | OVCAR-4 ovarian 61.4% | SK-OV-3 ovarian 77.7% | IGROV1 ovarian 83.7% | OVCAR-3 ovarian 90.4% | NCI/ADR-RES ovarian 94.1%

O=C(O)c1ccccc1C(=O)c1cccc2c(F)cccc12
inactive: SK-MEL-2 melanoma 103% | EKVX NSCLC 108% | SN12C renal 100% | UO-31 renal 87.1% | TK-10 renal 110% | ACHN renal 98.2% | CAKI-1 renal 104% | A498 renal 130% | CCRF-CEM leukemia 92.3% | MOLT-4 leukemia 93.1% | SR leukemia 115% | RPMI-8226 leukemia 104% | OVCAR-8 ovarian 99% | OVCAR-5 ovarian 110% | OVCAR-4 ovarian 98.4% | SK-OV-3 ovarian 109% | IGROV1 ovarian 113% | HS 578T breast 126% | NCI/ADR-RES ovarian 104%

C[C@]12CC[C@H]3[C@@H](CCC4=CC(=O)CC[C@@]43C)[C@@H]1CC[C@@H]2c1csc(N)n1
inactive: SK-MEL-2 melanoma 62.9% | EKVX NSCLC 23.6% | SN12C renal 71.8% | UO-31 renal 44% | TK-10 renal 87.3% | ACHN renal 77.2% | CAKI-1 renal 47.3% | A498 renal 84.3% | CCRF-CEM leukemia 42.1% | MOLT-4 leukemia 27.7% | SR leukemia 26.4% | RPMI-8226 leukemia 19.1% | OVCAR-8 ovarian 46.5% | OVCAR-5 ovarian 99.8% | OVCAR-4 ovarian 23.1% | SK-OV-3 ovarian 89.1% | IGROV1 ovarian 87.3% | OVCAR-3 ovarian 63% | HS 578T breast 104% | NCI/ADR-RES ovarian 32.1%

COc1cc(/C=C/C(=O)c2cc(-c3ccccc3)ccc2O)cc(OC)c1OC
inactive: SK-MEL-2 melanoma 77.2% | EKVX NSCLC 54% | SN12C renal 76.2% | UO-31 renal 53.4% | TK-10 renal 105% | ACHN renal 77.3% | CAKI-1 renal 61.6% | A498 renal 74.3% | MOLT-4 leukemia 28% | SR leukemia 43.4% | RPMI-8226 leukemia 12.3% | OVCAR-8 ovarian 60.8% | OVCAR-5 ovarian 93.1% | OVCAR-4 ovarian 68% | SK-OV-3 ovarian 71.3% | IGROV1 ovarian 83% | OVCAR-3 ovarian 77.2% | HS 578T breast 82.3% | NCI/ADR-RES ovarian 69.4%
active: CCRF-CEM leukemia 8.52%
